Measured values: PubChem BioAssay
Active and inactive are the calls of the source.

Tests used:
[1] = test system: Plasmodium falciparum Sir2 (PF13_0152, Sir2A); assay: Plasmodium falciparum Sir2A binding compounds – biochemical, small-molecule microarray, 635 nm fluorescence, primary screen (AID 1098); details: fluorescence 635 nm, higher = more signal;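 note: score merges spot fluorescence intensity with its signal-to-noise ratio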
[2] = probe aDKK1 binding to arrayed compounds – biochemical, biotinylated probe, 635/667 nm fluorescence, primary screen (AID 1099); details: small-molecule microarray, higher = more signal;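 note: score merges 667nm spot fluorescence with signal to noise across triplicate slides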
[3] = probe aCHRDL2 binding to arrayed compounds – biochemical, biotinylated probe, 635/667 nm fluorescence, primary screen (AID 1100); details: small-molecule microarray, higher = more signal
[4] = change in splice reporter luminescence, either direction, cell-based, HEK293, spliceosome inhibition project, primary screen (AID 1101); details: HEK293 splicing luciferase reporter, 24 h, higher = more signal, called active from +8 up or from −8 down;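 note: HEK293 cells carrying a splicing-competent luciferase reporter gene; test concentration not given here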
[5] = target: Fibroblast growth factor 10 (Homo sapiens) (UniProt O15520); assay: compounds binding fibroblast growth factor 10 – biochemical, small-molecule microarray, 635 nm fluorescence, primary screen (AID 1102); details: FGF10 binding, fluorescence 635 nm, higher = more signal
[6] = test system: glycogen synthase kinase-3 (GSK3A per assay name; protocol says GSK3B); assay: compounds binding glycogen synthase kinase-3 – biochemical, small-molecule microarray, 635 nm fluorescence, GSK3A, primary screen (AID 1103); details: fluorescence 635 nm, higher = more signal; note: the record names both GSK3A and GSK3B
[7] = target: Epidermal growth factor receptor (Homo sapiens) (UniProt P00533); assay: compounds binding epidermal growth factor receptor – biochemical, small-molecule microarray, 635 nm fluorescence, primary screen (AID 1104); details: EGFR binding, higher = more signal;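 note: score merges 667 nm emission intensity with spot signal to noise over triplicate slides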
[8] = target: Follistatin-related protein 3 (Homo sapiens) (UniProt O95633); assay: compounds binding follistatin-related protein 3 – biochemical, small-molecule microarray, 635 nm fluorescence, primary screen (AID 1105); details: FSTL3 binding, higher = more signal;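 note: score merges emission near 667 nm and signal to noise per printed spot across three slides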
[9] = target: Dickkopf-related protein 1 (Homo sapiens) (UniProt O94907); assay: small molecules binding DKK1 protein – biochemical, small-molecule microarray, 635 nm fluorescence scan, primary screen (AID 1106); details: higher = more signal;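 note: score merges emission near 667 nm with signal to noise over three replicate slides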
[10] = test system: Inhibin beta A chain (activin A); assay: small molecules binding activin A – biochemical, small-molecule microarray, 635 nm fluorescence scan, primary screen (AID 1107); details: INHBA, higher = more signal;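 note: mouse activin A protein probed at 4.33 µg/mL on printed slides; score merges bound-protein fluorescence near 667 nm with spot signal-to-noise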
[11] = test system: Human papillomavirus type 1a protein E7 (residues 44-93); assay: small molecules binding HPV E7 44-93 – biochemical, small-molecule microarray, residues 44-93, 635 nm fluorescence, primary screen (AID 1108); details: fluorescence 635 nm, higher = more signal;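 note: E7 fragment applied at 1 µg/mL in TBST for 1 h at 4 C; score combines spot fluorescence with its signal to noise ratio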
[12] = hepatitis C replication reporter changes, two-sided – Huh7 cells, luciferase reporter, HCV replication inhibitor project, primary screen (AID 1109); details: Huh7 HCV replicon luciferase reporter, 48 h; higher = more signal;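 note: huh7 hepatoma cells harbouring a luciferase neomycin HCV replicon reporter; luciferase luminescence as measure of HCV replicon replication; test concentration not given here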
[13] = target: Left-right determination factor 2 (Homo sapiens) (UniProt O00292); assay: small molecules binding LEFTY2 protein – biochemical, small-molecule microarray, 635 nm fluorescence scan, primary screen (AID 1110); details: higher = more signal
[14] = target: Calmodulin-1 (Homo sapiens) (UniProt P0DP23); assay: small molecules binding calmodulin-1 with EGTA – biochemical, small-molecule microarray, Cy5-labelled CALM1, profiling panel (AID 1111); details: Cy5-CALM1 binding fluorescence, higher = more signal;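 note: labelled calmodulin applied in Tris saline Tween buffer holding calcium plus EGTA and DTT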
[15] = target: Calmodulin-1 (Homo sapiens) (UniProt P0DP23); assay: small molecules binding Ca-loaded calmodulin-1 – biochemical, small-molecule microarray, Cy5-labelled CALM1, plus calcium, artefact control for SMM control-protein annotation, profiling panel (AID 1112); details: Cy5-CALM1 binding fluorescence, higher = more signal;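 note: score merges spot fluorescence with signal to noise from triplicate slides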
[16] = probe aWnt5a binding to arrayed compounds – biochemical, biotinylated probe, 635/667 nm fluorescence, primary screen (AID 1113); details: small-molecule microarray, higher = more signal;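 note: score merges 667 nm fluorescence intensity with signal-to-noise per printed feature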
[17] = probe aShh binding to arrayed compounds – biochemical, biotinylated probe, 635/667 nm fluorescence, primary screen (AID 1114); details: small-molecule microarray, higher = more signal;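 note: probe is biotin-labelled aShh protein from a stem cell growth factor screen; measures binding of labelled protein to compounds printed on the slide; score merges feature fluorescence at 667 nm with signal-to-noise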
[18] = probe aNog binding to arrayed compounds – biochemical, biotinylated probe, 635/667 nm fluorescence, primary screen (AID 1115); details: small-molecule microarray, higher = more signal;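 note: probe is biotinylated aNog protein used at 0.15 µg/mL for 1 h at 4 C; z-score combines 667 nm fluorescence of each spot with its signal to noise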
[19] = target: Torsin-1A-interacting protein 1 (Homo sapiens) (UniProt Q5JTV8); assay: compound microarray binding of lysate hLAP1 – cell lysate, small-molecule microarray, COS7 lysate, 635/667 nm fluorescence, primary screen (AID 1116); details: 635 nm fluorescence, higher = more signal
[20] = target: Alpha-bungarotoxin (Bungarus multicinctus) (UniProt P60615); assay: compounds binding labelled alpha-BTX control protein – biochemical, small-molecule microarray, Alexa647 label, 635/667 nm fluorescence, artefact control for SMM control protein annotation, profiling panel (AID 1117); details: alpha-BTX-A647 binding fluorescence, higher = more signal
Chain of Alpha-bungarotoxin (Bungarus multicinctus) (P60615 whole entry, looked up): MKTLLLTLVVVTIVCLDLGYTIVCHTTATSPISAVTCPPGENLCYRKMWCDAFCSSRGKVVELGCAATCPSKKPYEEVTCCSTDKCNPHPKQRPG

Chain of Follistatin-related protein 3 (Homo sapiens) (O95633 whole entry, looked up): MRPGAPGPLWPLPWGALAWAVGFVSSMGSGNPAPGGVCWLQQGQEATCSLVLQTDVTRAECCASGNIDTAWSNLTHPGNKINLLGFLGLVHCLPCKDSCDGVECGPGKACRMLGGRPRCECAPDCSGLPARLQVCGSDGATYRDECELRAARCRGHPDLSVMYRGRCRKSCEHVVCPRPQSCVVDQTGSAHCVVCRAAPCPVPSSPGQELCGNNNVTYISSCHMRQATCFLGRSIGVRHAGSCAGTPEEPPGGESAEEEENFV
Chain of Left-right determination factor 2 (Homo sapiens) (O00292 whole entry, looked up): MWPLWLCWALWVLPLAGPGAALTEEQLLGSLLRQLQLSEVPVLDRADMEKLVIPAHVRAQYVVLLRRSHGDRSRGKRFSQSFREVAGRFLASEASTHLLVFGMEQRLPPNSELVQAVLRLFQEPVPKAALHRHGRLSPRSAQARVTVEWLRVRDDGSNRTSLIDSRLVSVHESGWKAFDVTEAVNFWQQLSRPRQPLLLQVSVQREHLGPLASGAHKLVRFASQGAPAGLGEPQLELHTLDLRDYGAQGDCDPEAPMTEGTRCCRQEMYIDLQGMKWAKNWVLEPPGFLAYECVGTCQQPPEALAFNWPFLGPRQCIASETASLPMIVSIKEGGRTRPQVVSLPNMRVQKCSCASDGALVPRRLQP
Chain of Fibroblast growth factor 10 (Homo sapiens) (O15520 whole entry, looked up): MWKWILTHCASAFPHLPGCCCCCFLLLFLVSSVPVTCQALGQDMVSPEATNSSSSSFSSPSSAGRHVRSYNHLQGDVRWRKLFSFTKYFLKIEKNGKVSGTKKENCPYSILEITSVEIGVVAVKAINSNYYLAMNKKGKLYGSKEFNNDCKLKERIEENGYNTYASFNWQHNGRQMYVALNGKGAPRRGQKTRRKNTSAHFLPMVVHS
Chain of Dickkopf-related protein 1 (Homo sapiens) (O94907 whole entry, looked up): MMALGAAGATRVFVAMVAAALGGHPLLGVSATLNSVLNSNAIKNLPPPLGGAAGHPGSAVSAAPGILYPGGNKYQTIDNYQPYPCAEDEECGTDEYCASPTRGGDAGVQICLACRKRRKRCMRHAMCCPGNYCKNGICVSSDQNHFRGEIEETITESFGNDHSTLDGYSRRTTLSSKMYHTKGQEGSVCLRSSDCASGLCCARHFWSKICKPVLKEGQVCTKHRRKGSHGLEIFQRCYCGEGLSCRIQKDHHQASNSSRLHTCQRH
Chain of Epidermal growth factor receptor (Homo sapiens) (P00533 whole entry, looked up): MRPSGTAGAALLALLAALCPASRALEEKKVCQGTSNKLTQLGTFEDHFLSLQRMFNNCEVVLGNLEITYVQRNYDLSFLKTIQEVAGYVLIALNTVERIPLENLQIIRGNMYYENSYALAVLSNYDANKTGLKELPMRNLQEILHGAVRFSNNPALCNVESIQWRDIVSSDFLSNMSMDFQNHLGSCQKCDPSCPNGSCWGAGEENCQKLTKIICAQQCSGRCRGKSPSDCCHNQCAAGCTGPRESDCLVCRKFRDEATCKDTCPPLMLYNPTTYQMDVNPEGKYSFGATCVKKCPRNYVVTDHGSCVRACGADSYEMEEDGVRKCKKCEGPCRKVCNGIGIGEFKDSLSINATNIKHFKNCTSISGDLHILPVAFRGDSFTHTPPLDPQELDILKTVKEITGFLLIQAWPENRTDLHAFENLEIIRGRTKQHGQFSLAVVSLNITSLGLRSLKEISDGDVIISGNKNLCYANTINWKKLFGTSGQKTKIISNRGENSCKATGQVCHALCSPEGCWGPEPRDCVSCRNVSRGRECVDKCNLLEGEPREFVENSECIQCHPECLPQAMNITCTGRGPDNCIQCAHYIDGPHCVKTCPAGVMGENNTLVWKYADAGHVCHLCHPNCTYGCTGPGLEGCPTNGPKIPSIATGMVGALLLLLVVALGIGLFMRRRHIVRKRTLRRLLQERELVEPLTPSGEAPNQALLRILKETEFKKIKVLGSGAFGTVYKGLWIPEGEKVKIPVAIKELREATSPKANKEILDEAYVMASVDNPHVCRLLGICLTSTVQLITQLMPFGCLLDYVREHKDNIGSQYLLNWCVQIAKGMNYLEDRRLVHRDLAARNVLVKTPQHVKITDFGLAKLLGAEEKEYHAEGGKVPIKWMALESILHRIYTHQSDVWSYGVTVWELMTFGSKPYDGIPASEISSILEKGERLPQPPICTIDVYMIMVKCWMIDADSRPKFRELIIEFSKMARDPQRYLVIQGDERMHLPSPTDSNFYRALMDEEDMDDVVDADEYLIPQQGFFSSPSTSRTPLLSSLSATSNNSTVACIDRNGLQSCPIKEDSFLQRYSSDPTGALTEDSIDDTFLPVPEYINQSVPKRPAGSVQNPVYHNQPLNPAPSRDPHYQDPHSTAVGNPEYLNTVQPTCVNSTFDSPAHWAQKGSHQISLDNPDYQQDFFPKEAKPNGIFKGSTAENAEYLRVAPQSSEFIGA
Chain of Torsin-1A-interacting protein 1 (Homo sapiens) (Q5JTV8 whole entry, looked up): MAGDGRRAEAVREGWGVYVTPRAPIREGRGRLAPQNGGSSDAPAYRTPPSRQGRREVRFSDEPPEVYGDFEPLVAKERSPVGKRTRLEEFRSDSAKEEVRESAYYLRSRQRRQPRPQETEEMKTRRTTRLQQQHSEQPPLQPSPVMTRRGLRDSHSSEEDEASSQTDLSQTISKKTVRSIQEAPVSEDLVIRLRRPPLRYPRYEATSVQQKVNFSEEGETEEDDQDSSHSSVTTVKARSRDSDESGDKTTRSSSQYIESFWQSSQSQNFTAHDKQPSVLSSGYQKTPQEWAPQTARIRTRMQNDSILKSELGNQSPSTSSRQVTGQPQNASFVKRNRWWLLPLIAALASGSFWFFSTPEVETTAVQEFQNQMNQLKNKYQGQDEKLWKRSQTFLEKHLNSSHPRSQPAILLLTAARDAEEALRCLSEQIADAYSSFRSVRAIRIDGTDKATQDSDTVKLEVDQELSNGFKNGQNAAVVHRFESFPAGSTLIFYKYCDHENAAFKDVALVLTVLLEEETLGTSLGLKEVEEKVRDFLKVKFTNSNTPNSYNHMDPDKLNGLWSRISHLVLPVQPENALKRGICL

For `[N-]=[N+]=NCc1ccccc1[C@H]1OC(c2ccc(OCCCO)cc2)=N[C@@]1(Cc1ccccc1)C(=O)O`, the composite z-score [1] was 0.208, the composite z-score [2] was 0.213 and the composite z-score [3] was 0.884. For the same compound, the z-score [4] was -1.01 (inactive), the composite z-score [5] was 0.621 and the composite z-score [6] was 0.51. It also gave a composite z-score [7] of 0.0378, a composite z-score [8] of 0.47 and a composite z-score [9] of -0.213. It also gave a composite z-score [10] of 1.25, a composite z-score [11] of 1.38 and a z-score [12] of -2.64. For the same compound, the composite z-score [13] was 0.115, the composite z-score [14] was 1.46 and the composite z-score [15] was 0.484. For the same compound, the composite z-score [16] was 0.0079, the composite z-score [17] was 0.199 and the composite z-score [18] was -0.204. For the same compound, the composite z-score [19] was 0.875 and the composite z-score [20] was 0.96.

With `COc1ccc(C(=O)Nc2cccc(CN3C(=O)[C@@]4(O[C@@H](CCn5cc([C@H](O)c6ccccc6)nn5)[C@H]([Si](C)(C)c5ccc(OC)cc5)[C@H]4C)c4ccccc43)c2)cc1` the composite z-score [1] was 1.19, the composite z-score [2] was 0.142 and the composite z-score [3] was 0.634. For the same compound, the z-score [4] was -1.46 (inactive), the composite z-score [5] was 1.21 and the composite z-score [6] was 0.175. It also gave a composite z-score [7] of -0.219, a composite z-score [8] of 0.206 and a composite z-score [9] of 0.249. For the same compound, the composite z-score [10] was 1.16, the composite z-score [11] was -0.32 and the z-score [12] was -5.06. The composite z-score [13] was 0.534, the composite z-score [14] was -0.0819 and the composite z-score [15] was -0.346. For the same compound, the composite z-score [16] was 0.0279, the composite z-score [17] was -0.262 and the composite z-score [18] was -0.205. It also gave a composite z-score [19] of 0.485 and a composite z-score [20] of 0.935.

`CC(c1ccccc1)C(O)C1C=CC2C(=O)N(Cc3ccccc3)C(=O)C2N1n1cnnc1` (stereo not given) gave a composite z-score [1] of 0.424, a composite z-score [2] of 0.492 and a composite z-score [3] of 0.675. For the same compound, the z-score [4] was -0.605 (inactive), the composite z-score [5] was 0.691 and the composite z-score [6] was 0.29. For the same compound, the composite z-score [7] was 0.153, the composite z-score [8] was 0.369 and the composite z-score [9] was -0.174. For the same compound, the composite z-score [10] was 0.813, the composite z-score [11] was 1.12 and the z-score [12] was -0.562. It also gave a composite z-score [13] of 0.202, a composite z-score [14] of -0.133 and a composite z-score [15] of 0.13. The composite z-score [16] was 0.0657, the composite z-score [17] was 0.297 and the composite z-score [18] was 0.49. It also gave a composite z-score [19] of 0.0111 and a composite z-score [20] of 0.512.

`Cc1ccc(F)cc1S(=O)(=O)N[C@@H]1CCN(Cc2ccc(C(F)(F)F)cc2)C1` gave a composite z-score [1] of -0.245, a composite z-score [2] of 0.735 and a composite z-score [3] of -0.565. For the same compound, the z-score [4] was 0.169 (inactive), the composite z-score [5] was -0.425 and the composite z-score [6] was -1.41. For the same compound, the composite z-score [7] was -0.444, the composite z-score [8] was -0.769 and the composite z-score [9] was 0.0494. The composite z-score [10] was -0.127, the composite z-score [11] was -0.237 and the z-score [12] was -2.01. For the same compound, the composite z-score [13] was -0.0209, the composite z-score [14] was -1.3 and the composite z-score [15] was -0.904. For the same compound, the composite z-score [16] was -0.152, the composite z-score [17] was 0.0723 and the composite z-score [18] was -0.311. For the same compound, the composite z-score [19] was -0.0249 and the composite z-score [20] was -0.536.

`[N-]=[N+]=Nc1ccccc1[C@@H]1OC(c2ccc(OCCCO)cc2)=N[C@]1(CCS(=O)(=O)c1ccccc1)C(=O)N1CCCCC1` showed a composite z-score [1] of 1.39, a composite z-score [2] of 1.63 and a composite z-score [3] of 1.41. The z-score [4] was -0.261 (inactive), the composite z-score [5] was 1.05 and the composite z-score [6] was 0.85. It also gave a composite z-score [7] of 0.098, a composite z-score [8] of 0.811 and a composite z-score [9] of -0.423. For the same compound, the composite z-score [10] was 1.36, the composite z-score [11] was 1.22 and the z-score [12] was 0.0018. For the same compound, the composite z-score [13] was -0.175, the composite z-score [14] was 2.16 and the composite z-score [15] was 1.26. It also gave a composite z-score [16] of 0.129, a composite z-score [17] of 0.408 and a composite z-score [18] of 0.755. For the same compound, the composite z-score [19] was 1.79 and the composite z-score [20] was 3.01.

`COC(=O)[C@@]1(Cc2ccc(OC)cc2)[C@H]2c3cc(C(=O)N4CCCC4)n(CCc4ccccn4)c3C[C@H]2CN1C(=O)c1ccccc1` gave a composite z-score [1] of 1.18, a composite z-score [2] of 0.904 and a composite z-score [3] of 0.95. For the same compound, the z-score [4] was -1.36 (inactive), the composite z-score [5] was 0.289 and the composite z-score [6] was -0.282. For the same compound, the composite z-score [7] was -0.664, the composite z-score [8] was -0.396 and the composite z-score [9] was -0.949. It also gave a composite z-score [10] of 0.845, a composite z-score [11] of -0.091 and a z-score [12] of -0.216. It also gave a composite z-score [13] of -0.694, a composite z-score [14] of 1.34 and a composite z-score [15] of 0.61. For the same compound, the composite z-score [16] was 0.164, the composite z-score [17] was 1.23 and the composite z-score [18] was 1.22. It also gave a composite z-score [19] of 0.432 and a composite z-score [20] of 0.329.

For `C[C@H]1C2[C@H](Cc3ccccc3)NC(=O)[C@]23C(=O)N[C@H](Cc2ccccc2)C(=O)N[C@H](Cc2ccccc2)C(=O)NC/C=C/CCC/C=C/C3[C@@H]2O[C@]12C` (stereo not given in full), the composite z-score [1] was 1.17, the composite z-score [2] was -0.319 and the composite z-score [3] was -0.327. The z-score [4] was -0.549 (inactive), the composite z-score [5] was 0.398 and the composite z-score [6] was 0.309. For the same compound, the composite z-score [7] was 0.17, the composite z-score [8] was 1.4 and the composite z-score [9] was 0.54. The composite z-score [10] was 0.645, the composite z-score [11] was 1.39 and the z-score [12] was 0.554. It also gave a composite z-score [13] of -0.0974, a composite z-score [14] of -0.343 and a composite z-score [15] of -1.28. It also gave a composite z-score [16] of -0.124, a composite z-score [17] of -0.123 and a composite z-score [18] of -0.0662. It also gave a composite z-score [19] of -0.564 and a composite z-score [20] of 0.617.

Work on `C=C(C)[C@@H]1CC=C(C(O)C2C=CC3C(=O)N(Cc4ccccc4)C(=O)C3N2n2cnnc2)CC1` (stereo not given in full) yielded a composite z-score [1] of 0.827, a composite z-score [2] of 0.546 and a composite z-score [3] of 1.11. For the same compound, the z-score [4] was -0.925 (inactive), the composite z-score [5] was -0.394 and the composite z-score [6] was -0.724. For the same compound, the composite z-score [7] was -0.608, the composite z-score [8] was -0.739 and the composite z-score [9] was -0.665. For the same compound, the composite z-score [10] was 1.34, the composite z-score [11] was 0.146 and the z-score [12] was -2.2. It also gave a composite z-score [13] of -0.485, a composite z-score [14] of 0.133 and a composite z-score [15] of 0.3. The composite z-score [16] was 0.0077, the composite z-score [17] was -0.156 and the composite z-score [18] was 0.499. It also gave a composite z-score [19] of 0.401 and a composite z-score [20] of 0.291.

Work on `O=C1C2C=CC(C(O)c3ccccn3)N(Nc3ccccc3F)C2C(=O)N1c1ccccc1` (stereo not given) yielded a composite z-score [1] of 0.205, a composite z-score [2] of 0.19 and a composite z-score [3] of 0.461. For the same compound, the z-score [4] was -0.0196 (inactive), the composite z-score [5] was 0.0698 and the composite z-score [6] was -0.0392. It also gave a composite z-score [7] of 0.0563, a composite z-score [8] of -0.0532 and a composite z-score [9] of 0.124. It also gave a composite z-score [10] of 0.926, a composite z-score [11] of 0.642 and a z-score [12] of 0.426. For the same compound, the composite z-score [13] was 0.0355, the composite z-score [14] was -0.116 and the composite z-score [15] was -0.332. For the same compound, the composite z-score [16] was -0.0685, the composite z-score [17] was 0.0278 and the composite z-score [18] was -0.216. For the same compound, the composite z-score [19] was 0.0065 and the composite z-score [20] was 0.231.
